High-throughput results deposited in PubChem BioAssay by National Center for Advancing Translational Sciences (NCATS).
The list is not random: actives were taken first. Their share in the collection is about 19%.
IL1B secr inh – qHTS for Inhibitors of Inflammasome Signaling: IL-1-beta AlphaLISA Primary Screen | THP-1 LPS/ATP IL-1B secretion, AlphaLISA, 16 h; stronger effect = lower value | activity change, % at 57.5 µM | AID 743279, 2014 | actives 4.7% (n = 360,000); in the data active = activity change below about -50%; inconclusive = mostly about -30% to -49%
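Secreted IL-1B measured by AlphaLISA bead assay after 16 h compound exposure of THP-1 cells; compounds (final up to 57.5 uM) added 1 h before LPS (250 ng/mL) and ATP (1.25 mM) stimulation; lower signal means less secretion.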
HT1080 IDH1KD tx – qHTS for induction of synthetic lethality in tumor cells producing 2HG: qHTS for the HT-1080-IDH1KD cell line; HT-1080 IDH1 knockdown viability, ATP luminescence, 48 h; Potency, µM (doses to about 46.1 µM), most hits filed as cytotoxic; actives 2% (n = 360,000); AID 686971, 2013
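Cytotoxicity counter-line: IDH1KD HT-1080, 48 h, CellTiter-Glo. Curves classed by r2, magnitude and activity.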
TDP1 cell noCPT – qHTS for Inhibitors of human tyrosyl-DNA phosphodiesterase 1 (TDP1): qHTS in cells in absence of CPT; DT40 Tdp1-/- hTDP1 cells, no CPT, ATP luminescence, 48 h; Potency, µM (doses to about 46.2 µM), usual class: inhibitors; actives 15% (n = 420,000); note: nearly all actives have a fitted effect of over 55% in size
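DT40 Tdp1-/-;hTDP1 cells, no CPT (DMSO vehicle only), 400 cells/well; compounds pin-transferred; ≥48 hr, 37 °C; CellTiter-Glo 30 min RT dark, luminescence read.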
HT1080NT lethal – qHTS for induction of synthetic lethality in tumor cells producing 2HG: qHTS for the HT-1080-NT fibrosarcoma cell line; HT-1080-NT fibrosarcoma viability, CellTiter-Glo ATP luminescence, 48 h; Potency, µM (series often up to 46.1 µM), hits mostly cytotoxic; actives 1.6% (n = 360,000); AID 686970, 2013;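 note: NT is the 2HG producing partner of a matched IDH1 knockdown line; nearly all actives have a fitted effect of over 55% in size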
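Viability of the 2HG-overproducing fibrosarcoma line after 48 hours of compound exposure at 37 degrees C was determined by luminescence with CellTiter-Glo, and concentration-effect curves were then fitted and categorized.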
DT40 TDP1 CPT – qHTS for Inhibitors of human tyrosyl-DNA phosphodiesterase 1 (TDP1): qHTS in cells in presence of CPT. chicken DT40 Tdp1-/-;hTDP1 cells + 20 nM CPT, ATP luminescence, 48 h. Potency, µM (highest dose often 46.2 µM), usual class: inhibitors. actives 12% (n = 420,000); note: nearly all actives have a fitted effect of over 55% in size
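Chicken DT40 Tdp1-/- cells stably complemented with human TDP1 were seeded at 400 cells/well in medium containing 20 nM camptothecin, exposed to pin-transferred compounds, and grown at 37 °C for at least 48 hr. Viability was read as ATP luminescence.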
Hits are given with their value; i = inactive; ? = inconclusive; nt = no result shown; ! = a repeat was not active; [ ] = another dose, or the depositor's remark. Unless noted, calls come from the whole dose curve; as a rule, active = well fitted curve in the direction sought with a large enough effect; inconclusive = small, poorly fitted or top-dose-only effect, or another doubt; inactive = no such curve, though single readings can be large; an effect the other way counts as inactive or inconclusive.

SMILES | IL1B secr inh | HT1080 IDH1KD tx | TDP1 cell noCPT | HT1080NT lethal | DT40 TDP1 CPT
O=C(Nc1ccc(Cl)cc1)N[C@H]1CC[C@H](CCn2cc(-c3ccccc3F)nn2)O[C@@H]1CO | i | i | 9.2µM | i | 8.2µM
Cc1ccc(S(=O)(=O)N2CCN(C(=O)c3ccccc3Cc3ccccc3)CC2)c(C)c1 | -71.6 | ? | ? | i | ?
Cc1cccc(CN(C)C)c1CC(O)(c1ccccc1)c1ccccc1 | i | i | ? | i | ?
CCCOc1ccc(-c2c(C(=O)N/N=C/c3ccncc3)nnn2-c2nonc2N)cc1 | -54 | ? | i | ? | i
CCOC(=O)c1ccc(NS(=O)(=O)c2ccc3c(c2)OCCO3)cc1 | nt | nt | 29µM | nt | 13µM
COc1ccc(NC2CCCN(C(=O)c3cccc(N4CCNC4=O)c3)C2)cc1 (stereo unspecified) | i | i | i | i | i
COc1cc(Cl)cc(/C=N\NC(=O)c2ccc3c(c2)OCO3)c1O | i | 9.2µM | i | 9.2µM | ?
CCCN(CC(=O)Nc1ccc(F)c(F)c1F)C(=O)Cc1ccc(S(=O)(=O)N2CCOCC2)s1 | i | i | ? | i | i
FC(F)(F)c1ccccc1-c1cncnc1-n1ccnc1 | nt | nt | i | nt | i
Cc1[nH]n2c(=O)cc(-c3ccc(Cl)cc3)nc2c1-c1ccccc1 | nt | nt | 0.92µM | nt | 0.651µM
COc1ccc(CCNC(=O)c2ccc(NC(=O)CC3SC(N4CCCC4)=NC3=O)cc2)cc1OC (stereo unspecified) | i | i | i | i | i
NC(=O)CC(NC(=O)Cc1cccc2ccccc12)c1ccc(NCCCN2CCCC2=O)c([N+](=O)[O-])c1 (stereo unspecified) | i | i | i | i | i
CC1(C(=O)O)CCCN1C(=O)c1cc2ccccc2s1 (stereo unspecified) | i | i | i | i | i
N#C/C(=C(/O)CN1CCN(c2ccccc2F)CC1)c1nc(-c2ccc(Cl)cc2)cs1 | i | i | ? | i | 21µM
c1ccc2c(c1)OCC(c1csc3ncnc(N4CCCCC4)c13)O2 (stereo unspecified) | i | i | ? | i | ?
Cc1sc(NC(=O)CN2CCCC2)nc1-c1ccc2c(c1)CCN2C(=O)c1cccc(F)c1 | -66 | ? | 16µM | i | ?
Cn1cc(C(=O)CCl)c2ccccc21 | -100 | ? | 4.6µM | ? | 2.3µM
CC1=NN(C(=O)c2ccc(Cn3cc(Br)c([N+](=O)[O-])n3)o2)C(O)(C(F)(F)F)C1 (stereo unspecified) | i | i | 2.6µM | i | 3.3µM
COc1ccc(S(=O)(=O)Nc2ccc3c(c2)N(C(C)=O)CCC3)cc1 | i | i | 16.4µM | i | 18.4µM
Cc1cccc(CNc2ccc(S(=O)(=O)N3CCCCC3)cc2)c1 | i | i | ? | i | 21µM
CC(=O)Nc1cccc(C(=O)Nc2ccccc2N2CCOCC2)c1 | i | ? | 26µM | ? | ?
O=C(NNC(=S)Nc1cccc(C(F)(F)F)c1)c1ccc(Cl)cc1Cl | -52.2 | ? | 25.9µM | ? | ?
COc1ccc2sc(N(CCCN(C)C)C(=O)c3ccc(C(=O)c4ccccc4)cc3)nc2c1 | -88 | ? | ? | ? | 16µM
CCOC(=O)C1(CCOc2ccccc2)CCN(Cc2cccn2-c2cccnc2)CC1 | ? | i | ? | i | ?
CCOc1ccccc1NC(=O)C1CCCN(S(=O)(=O)c2cccc3cccnc23)C1 (stereo unspecified) | i | i | ? | i | ?
SMILES | IL1B secr inh | HT1080 IDH1KD tx | TDP1 cell noCPT | HT1080NT lethal | DT40 TDP1 CPT
Cc1ccc(S(=O)(=O)CC(=O)N2CCCCCC2)cc1 | i | i | i | i | i
O=C(C1=NNCC1c1ccc(Cl)cc1)C1CO1 (stereo unspecified) | -67 | i | ? | i | 8.2µM
COc1ccc(C(CNC(=O)c2cc(S(=O)(=O)N3CCN(c4ccccc4)CC3)ccc2Cl)N(C)C)cc1 (stereo unspecified) | ? | ? | 18µM | ? | 21µM
COc1ccc(NC(=O)CN(C)S(=O)(=O)c2ccc3nc(C)sc3c2)cc1Cl | nt | nt | 8.2µM | nt | 23µM
CC(C)c1ccc(Nc2nc(Cl)nc(NCc3ccco3)n2)cc1 | i | ? | ? | ? | ?
Cc1ccc(C(=O)N/N=C/c2ccc(OC(=O)c3ccccc3Cl)cc2)cn1 | i | i | ? | i | ?
O=C(NC1CC(=O)N(c2ccccc2)C1)c1cc2ccccc2o1 (stereo unspecified) | nt | nt | ? | nt | i
COC(=O)c1cc(NC(=O)CC2NC3CCCCC3NC2=O)cc(C(=O)OC)c1 (stereo unspecified) | i | i | i | i | i
CCCCc1nc2ccccc2c(N)c1CCC (tested in a mixture with another compound) | -97 | ? | 18µM | ? | ?
O=C(Nc1c(F)cccc1F)c1ccc2c(c1)CCN2S(=O)(=O)c1ccccc1 | -67 | i | i | i | ?
COc1ccc(CN(Cc2ccccc2)C(=O)CN2CCN(C)CC2)cc1COc1ccc(NC(C)=O)cc1 | nt | i | 17.8µM | i | ?
COc1cccc(CNC(=O)C2CCN(S(=O)(=O)N3CCCCC3)CC2)c1 | i | i | i | i | i
COC(=O)c1ccc2c(c1)NC(=O)CS2 | i | i | i | i | i
C[C@H](c1ccccc1)N1C[C@H](COCc2ccccc2)Oc2cc(N3CC[C@H](N(C)C)C3)ccc2S1(=O)=O | i | 14.6µM | ? | 23.1µM | ?
Cc1ccnc(Sc2ccc([N+](=O)[O-])cc2[N+](=O)[O-])n1 | -104 | ? | 0.58µM | ? | 0.73µM
CN(C(=O)CSc1nc2ccc(NC(=O)c3cccc(F)c3)cc2s1)c1ccccc1 | nt | nt | 6.5µM | nt | 8.2µM
Cc1ccc(-c2nc(S(=O)(=O)c3ccc(C)cc3)c(N3CCOCC3)o2)cc1 | i | i | i | i | i
c1ccc(-c2sc3ccccc3c2-c2ccc(OCCN3CCCCC3)cc2)cc1 | i | i | ? | i | ?
O=C(Nn1cc(C(=O)Nc2ccccc2F)c2ccccc2c1=O)c1cnccn1 | i | ? | ? | i | ?
FC(F)C(F)(F)Oc1cccc(Nc2nccn3c(-c4cccc5cccnc45)cnc23)c1 | i | ? | 23µM | i | 26µM
O=C(NNC(=O)C12CC3CC(CC(C3)C1)C2)c1csc(N2CCOCC2)n1 | i | i | ? | i | ?
O=C(CSc1nc2[nH]ncc2c(=O)[nH]1)NCCc1ccccc1 | i | i | i | i | i
CCn1cc(Br)c(C(=O)Nc2cccc(SC)c2)n1 | i | i | i | i | i
Cc1cccc(NC(=S)NNC(=O)CCn2cc(C)cn2)c1 | i | 2.8µM | i | 1.3µM | i
Cc1onc(-c2ccccc2)c1C(=O)OCCOc1ccc([N+](=O)[O-])cc1[N+](=O)[O-] | i | ? | 21µM | i | ?
O=C(NCc1ccccn1)c1cc(S(=O)(=O)N2CCN(c3ccccc3)CC2)ccc1Cl | i | i | 18µM | i | 10µM
